The results in this text go back to article PMC7819943, “Rice protein-binding microarrays: a tool to detect cis-acting elements near promoter regions in rice”.

Over roughly 35,000 sequences, “fluorescence intensity (a.u.)” has its median near 10,000; the highest 2% begin near 52,000. What follows is part of a selection rich in the highest values, with near analogues and random picks from the rest.

This assay addresses T1, OsWOX13 (Oryza sativa, UniProt Q5QMM3 1-267).
T1 sequence: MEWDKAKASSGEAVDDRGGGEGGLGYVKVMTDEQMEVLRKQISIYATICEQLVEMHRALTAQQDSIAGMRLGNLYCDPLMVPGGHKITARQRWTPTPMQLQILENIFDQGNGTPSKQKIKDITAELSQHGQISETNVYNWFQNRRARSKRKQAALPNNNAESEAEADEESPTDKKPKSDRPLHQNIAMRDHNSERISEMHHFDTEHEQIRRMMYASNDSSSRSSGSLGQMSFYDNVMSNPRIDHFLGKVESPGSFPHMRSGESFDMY
Nature of the assay: protein-binding microarray (RPBM); PBS, 2% BSA, 51.3 ng/ul salmon testes DNA, 50 uM zinc acetate, 200 nM TF, 25 C, 1 h; high values mean tight binding. The note with it: protein: recombinant; tags: N-terminal polyhistidine and DsRed monomer fusion (pET32a); label: CyDye5-dUTP incorporated in the synthesized complementary strand; 3' TTTTT single-stranded linker to array surface; dsDNA, one strand shown. In outline:
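An Axon 4000B scanner gave the binding signal as per-feature fluorescence intensity in arbitrary units. This followed washing of a custom Agilent array that had been incubated for 1 h at 25 °C with 200 nM protein in PBS, 2% BSA, salmon testes DNA and 50 µM zinc acetate. The proteins were transcription factors fused at the N-terminus to polyhistidine and DsRed, expressed in E. coli BL21-CodonPlus and purified on Ni–NTA.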
On to “AGACAATTCAATAATTAATCTACACTTTCCTTCCGCACCTCGGAGTCACCTAGTGCAG”, for which the binding signal is 5880 fluorescence intensity (a.u.).

On to “ACACTTGGAGATTGGTAATAGATTACAGAAAGTTGAATGCCGGAGTCACCTAGTGCAG”, for which the binding signal was 14300 fluorescence intensity (a.u.).

“GACGCCGTCAGCAATGATTGCCTTGCTAGCAGCTGCTTGACGGAGTCACCTAGTGCAG”: the binding signal was 4390 fluorescence intensity (a.u.).

With “TGCTAAAATTTTGACAATATTGTTAACTTGCTCTAGTTTACGGAGTCACCTAGTGCAG”, the binding signal was 6920 fluorescence intensity (a.u.).

Take “CAATGATTGGACTAAAGAAAATGCTAATATTAATGGTATGCGGAGTCACCTAGTGCAG”: the binding signal was 52300 fluorescence intensity (a.u.).

“TGTCCACTGAAATTGATTGGAGATCGATGTGATGGTCAAGCGGAGTCACCTAGTGCAG”: the binding signal is 40200 fluorescence intensity (a.u.).

As for “CAACAGGATTGGAAGTGATCAGAGACAGGCAATGAAATCCCGGAGTCACCTAGTGCAG”, the binding signal is 8460 fluorescence intensity (a.u.).

On to “CTCCACTAATCTAAAATTTGTTTAATGGATCATTGCATCACGGAGTCACCTAGTGCAG”, for which the binding signal was 16000 fluorescence intensity (a.u.).

Consider “ATAAATTTTATAAACTTGACTGCCTCTGGTTGTATATGCACGGAGTCACCTAGTGCAG”, for which the binding signal was 23900 fluorescence intensity (a.u.).

“CACGATGATTGTTTGTATATGGAAACACCAAAATGGTCTACGGAGTCACCTAGTGCAG”: the binding signal was 54700 fluorescence intensity (a.u.).

“GTCATCATTGATTGATATGATTTTGTATGTGTGAGCAATGCGGAGTCACCTAGTGCAG”: the binding signal was 59400 fluorescence intensity (a.u.).

Consider “TCAAAGTGATTGGTGACACTCTACACAACACACAGTTGAACGGAGTCACCTAGTGCAG”, for which the binding signal is 28400 fluorescence intensity (a.u.).

Take “CGCGCCAATCATCTCCCGCTCCCTCTTATCCTCCCCTCTCCGGAGTCACCTAGTGCAG”: the binding signal was 14100 fluorescence intensity (a.u.).

On to “CCTAATTAATCCATGATTAGTCATAAGTGTTACAATAATCCGGAGTCACCTAGTGCAG”, for which the binding signal was 55500 fluorescence intensity (a.u.).

As for “ACTATTAATGTGAACTGATATGATACATTTTAGAGCTAGCCGGAGTCACCTAGTGCAG”, the binding signal was 6440 fluorescence intensity (a.u.).

Consider “AATGAATGACTGTCACAGTTCGATGATGTGACTATATATGCGGAGTCACCTAGTGCAG”, for which the binding signal was 16600 fluorescence intensity (a.u.).

In the case of “TTTCTTGATTTGGTTGGGATTGGTTGTTCTTGGGCTTATCCGGAGTCACCTAGTGCAG”, the binding signal is 24600 fluorescence intensity (a.u.).

With “AACTTATTCCAATTATCAAACTCCGCTGCTCAACCAGGCCCGGAGTCACCTAGTGCAG”, the binding signal is 5860 fluorescence intensity (a.u.).

For the sequence “AATTCAAGCTCATCACTGATTTGATAAGACATTAAGATAGCGGAGTCACCTAGTGCAG”, the binding signal was 4050 fluorescence intensity (a.u.).

Take “TTTGCTAGATTGGAGCAAATCGCATATTCTTAACCCCACCCGGAGTCACCTAGTGCAG”: the binding signal was 21600 fluorescence intensity (a.u.).

For the sequence “CGTCTACCGTGATTGTTTCGATACAATTGTGTGCAAGTTACGGAGTCACCTAGTGCAG”, the binding signal was 21200 fluorescence intensity (a.u.).

For the sequence “TCAGACAAATTAAGTTTTAGCTTAGCTTATCACTTAACGGCGGAGTCACCTAGTGCAG”, the binding signal was 7680 fluorescence intensity (a.u.).

Consider “ATCCGTCATCTGATTTAATCTCATACGTCCGCTATCCTCCCGGAGTCACCTAGTGCAG”, for which the binding signal is 4210 fluorescence intensity (a.u.).

As to “TTTAAGATCATGATTAACATGACATTGAAGCATTACCACGCGGAGTCACCTAGTGCAG”, the binding signal is 5610 fluorescence intensity (a.u.).

“AATCAGCTCTAAATTTAAATTGTGGCTGATAAATACGAGTCGGAGTCACCTAGTGCAG”: the binding signal is 4450 fluorescence intensity (a.u.).

Turning to “ATTAACGACTTTTAATTTGAAACGGATTGAGTAGCTAGTTCGGAGTCACCTAGTGCAG”, the binding signal was 16100 fluorescence intensity (a.u.).

For “TTAATTAATTGCTAATTACACTAATTAATTTATTGATAGCCGGAGTCACCTAGTGCAG”, the binding signal was 65200 fluorescence intensity (a.u.).

For the sequence “GTAATTGGGCTTTCTTTGGGTAGTTATCGCTGGGCTTAATCGGAGTCACCTAGTGCAG”, the binding signal was 6360 fluorescence intensity (a.u.).

Take “ATGATTGATTTGGGTAACATACCAAACACCAAACAGTTCACGGAGTCACCTAGTGCAG”: the binding signal was 56600 fluorescence intensity (a.u.).

Regarding “CACATGCAAATTATCGTGCGTCTGTATGTGGCATGCTTGTCGGAGTCACCTAGTGCAG”, the binding signal was 4230 fluorescence intensity (a.u.).

For “TAGTACTACTCATCACCAATCAGCTGCCACACATGCATGGCGGAGTCACCTAGTGCAG”, the binding signal was 5430 fluorescence intensity (a.u.).

“CCATTAATTAATTAACCTGCAGCCTCAATTATTTGGTCTCCGGAGTCACCTAGTGCAG”: the binding signal was 57600 fluorescence intensity (a.u.).

“ACCCATCACTAATCAGTAATCACAGTATTACTATTAAATTCGGAGTCACCTAGTGCAG”: the binding signal is 9220 fluorescence intensity (a.u.).

For the sequence “ATAATTAGACTTCTTGTTGCCTTCACCTATTTTAACACATCGGAGTCACCTAGTGCAG”, the binding signal is 13000 fluorescence intensity (a.u.).

With “CCGCTGTAGCTGATTGCCAGTGTCAGATCAAGCTGTGAATCGGAGTCACCTAGTGCAG”, the binding signal was 9800 fluorescence intensity (a.u.).

Consider “GTTTGATGAGTCCGGAATAGCATATAGCACATGGAATTGGCGGAGTCACCTAGTGCAG”, for which the binding signal is 3510 fluorescence intensity (a.u.).

Turning to “AGAGATCGAGATTGACACACAACGTGGTTCACGCGTGCGCCGGAGTCACCTAGTGCAG”, the binding signal was 23100 fluorescence intensity (a.u.).

Take “AATAATAATTAATTATAGTAATTAATCATTAATTTTGTACCGGAGTCACCTAGTGCAG”: the binding signal is 64100 fluorescence intensity (a.u.).

“GGTAATAGAGAGACCACTAATAAAGATTGTTGTACCTGTGCGGAGTCACCTAGTGCAG”: the binding signal was 3690 fluorescence intensity (a.u.).

Consider “TTTAATTAAATTTAACATTAAATATATTTTGACTATTTGTCGGAGTCACCTAGTGCAG”, for which the binding signal was 53000 fluorescence intensity (a.u.).

On to “AATGTTTTAATCACATTGATTAGCAACTAATTAATCTTAGCGGAGTCACCTAGTGCAG”, for which the binding signal was 47100 fluorescence intensity (a.u.).

Regarding “TGCTAGAATGATTTACGTTATGAAACTGAGGGAGTACATCCGGAGTCACCTAGTGCAG”, the binding signal was 5380 fluorescence intensity (a.u.).
